We go through 15 compounds from PubChem BioAssay.

Activity calls are given as the source filed them.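 The calls were made as follows: active = viability at or below 10% of carrier control in both of two separate runs; inconclusive = viability at or below 10% in only one of the two runs; inactive = the rest.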

The nature of this test: reduced viability of SK-BR-3 breast cancer cells – cell-based, 24 h, human, pilot screen (AID 572).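 Also: compound exposure lasted between 18 and 24 h rather than exactly 24 h; 100% = carrier-treated control wells.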 As to conditions: SK-BR-3 viability, CellTiter-Glo luminescence, at 10 µM, stronger effect = lower value. In general terms: In ATP-based viability assays light output follows the ATP content of the culture.
Broadly, the viability is a read-out of living cells in per cent, often relative to untreated cells. Turning to `O=C(NCC(F)(F)F)Nc1cccnc1`, the viability was 82% (inactive).

Regarding `CC(=O)Nc1ccc(S(=O)(=O)N2CCN(c3cc(C)nc4ccccc34)CC2)cc1`, the viability is 103% (inactive).

On to `CCc1nnc(NC(=O)CSc2nnc(-c3ccccc3OC)n2-c2ccccc2)s1`, for which the viability is 77% (inactive).

As for `CCOc1ccc(CCNc2nc3c(c(=O)n(C)c(=O)n3C)n2CC)cc1OCC`, the viability is 108% (inactive).

As for `Cn1c(=O)c2c(nc(NCCNC(=O)c3ccco3)n2Cc2ccccc2Cl)n(C)c1=O`, the viability was 80% (inactive).

Consider `Cc1ccc2cc(C(c3nnnn3C3CCCC3)N3CCN(c4ccc(F)cc4)CC3)c(=O)[nH]c2c1` (stereo not given), for which the viability is 93% (inactive).

On to `Cc1ccc(OCC2Cn3c(nc4c3c(=O)n(C)c(=O)n4C)O2)cc1` (stereo not given), for which the viability was 91% (inactive).

In the case of `Cc1c(C(=O)N2CCN(c3ccccc3)CC2)sc2ncnc(N3CCN(c4ccccc4)CC3)c12`, the viability is 88% (inactive).

`COc1cccc(-c2nnc(SCC(N)=O)n2-c2ccc(Cl)cc2)c1`: the viability is 114% (inactive).

As to `CC1=C(C(=O)N2CCOCC2)C(c2ccccc2F)C2=C(CCCC2=O)N1` (stereo not given), the viability is 110% (inactive).

For `C/C=C(\C)c1nnc(NC(=O)OCC)s1`, the viability was 94% (inactive).

In the case of `C[C@H](CCC(=O)O)[C@H]1CC[C@H]2[C@@H]3C(=O)C[C@@H]4CC(=O)CC[C@]4(C)[C@H]3CC(=O)[C@]12C`, the viability is 128% (inactive).

`Cc1ccc2c(c1)nnn2C1CCN(C(=O)NC23CC4CC(CC(C4)C2)C3)CC1`: the viability is 72% (inactive).

`CN(C)C(CNC(=O)Nc1cccc(Cl)c1)c1cccnc1` (stereo not given): the viability is 77% (inactive).

Turning to `FC(F)Oc1cccc2cccnc12`, the viability is 89% (inactive).
